# Screens as filed in PubChem.
# BAZ2B block: qHTS Assay for Inhibitors of BAZ2B; AlphaScreen BAZ2B-H3K14Ac peptide displacement; Potency, µM (highest dose often 114 µM), most hits filed as inhibitors; 360,000 compounds, 4.4% hits; AID 504333, 2011; note: nearly all actives have a fitted effect of over 60% in size
#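 In this displacement format the biotinylated H3(5-23) peptide acetylated at Lys14 serves as ligand at 50 nM, with BAZ2B at 50 nM in PBS pH 7.4 containing 0.01% Tween-20. Donor and acceptor beads are 10 ug/mL final.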
# PLK1 PBD block: qHTS for Inhibitors of PLK1-PDB (polo-like kinase 1 - polo-box domain): Primary Screen; Serine/threonine-protein kinase PLK1 (Homo sapiens), P53350; Plk1 PBD binding of FITC phosphopeptide, fluorescence polarization; Potency, µM, usual class: inhibitors; 360,000 compounds, 2.8% hits; AID 720504, 2013; note: series mostly up to about 57 µM; nearly all actives have a fitted effect of over 65% in size
# HP1b chromo inh: HTS for Inhibitors of HP1-beta Chromodomain Interactions with Methylated Histone Tails. 390,000 compounds, 0.56% hits. AlphaScreen HP1-beta / biotin-H3K9me3 peptide binding. AID 540317, 2011. Chromobox protein homolog 1 (Homo sapiens), P83916. Potency, µM (top dose mostly 114 µM), usual class: inhibitors; note: nearly all actives have a fitted effect of over 70% in size
#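 Compound inhibition of the preformed complex between 50 nM HP1-beta and 50 nM biotinylated H3K9me3 peptide was read by AlphaScreen. Buffer was PBS pH 7.4 with 0.01% Tween-20. Incubations ran 30 min at room temperature, with 10 ug/mL donor/acceptor beads.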
# PI5P4K alpha inh: qHTS for Inhibitors of phosphatidylinositol 5-phosphate 4-kinase (PI5P4K) | Phosphatidylinositol 5-phosphate 4-kinase type-2 alpha (Homo sapiens), P48426 | PI5P4Kalpha enzyme, ADP-Glo luminescence, 60 min; active compounds read low | max response, % | 330,000 compounds, 1.2% hits; active = max response of -50% or lower; inconclusive = between -30% and -50%; inactive = -30% or higher; note: value at the top dose of about 77 µM
#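 Luminescence from ADP-Glo served as readout of PI5P4Kalpha activity in a qHTS format. Reaction: enzyme, substrate, compound, ATP at 5 microM final, 60 min at RT.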
# JMJD2A Tudor inh: qHTS Assay for Inhibitors of JMJD2A-Tudor Domain; Potency, µM (top dose mostly 114 µM), actives largely listed as inhibitors; 390,000 compounds, 4.4% hits; AlphaScreen JMJD2A-Tudor / H3K4me3 peptide binding; note: nearly all actives have a fitted effect of over 50% in size
# G9a block: qHTS Assay for Inhibitors of Histone Lysine Methyltransferase G9a. G9a H3K9 monomethylation, AlphaScreen, 2 h. 350,000 compounds, 8.8% hits. Histone-lysine N-methyltransferase EHMT2 (Homo sapiens), Q96KQ7. Potency, µM (highest dose often 102 µM), actives largely listed as inhibitors. AID 504332, 2011; note: nearly all actives have a fitted effect of over 75% in size
#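 Quantitative HTS format: methyltransferase activity on a biotin-tagged H3K9 peptide is measured by AlphaScreen, using a rabbit anti-monomethyl-H3K9 antibody with streptavidin donor and anti-IgG acceptor beads. Final levels are 20 nM enzyme, 500 nM peptide, 20 uM SAM; 2 h RT.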
# Numbers stand for hits; 0 = inactive; ? = inconclusive; - = no result shown; [ ] = dose if it differs, or a comment. Sampled rows, rich in hits. Any-hit rate of the full collection: about 12%. Unless noted, calls come from the whole dose curve; as a rule, active = well fitted curve in the direction sought with a large enough effect; inconclusive = small, poorly fitted or top-dose-only effect, or another doubt; inactive = no such curve, though single readings can be large; an effect the other way counts as inactive or inconclusive.
SMILES,BAZ2B block,PLK1 PBD block,HP1b chromo inh,PI5P4K alpha inh,JMJD2A Tudor inh,G9a block
O=C(N/N=C/c1c(O)n(CCc2ccccc2)c(=O)[nH]c1=O)c1ccncc1,56.2µM,0,0,-76.7,0,20µM
c1ccc(-c2ccc(-c3n(-c4ccccn4)c4ccccc4[n+]3-c3ccccn3)cc2)cc1,?,0,0,0,?,35.5µM
CC(=O)c1c(C)n(Cc2ccccc2)c2ccc(O)cc12,0,0,0,0,0,0
CCOc1ccc(N2C(=O)NC(=O)/C(=C\c3cc(OC)c(OC)cc3[N+](=O)[O-])C2=O)cc1,?,0,0,0,?,18µM
COc1ccc(CC(C)NCCC(c2ccccc2)c2ccccc2)cc1 (centres undefined),0,0,0,0,0,0
O=c1[nH]c(=O)n(-c2cccc(F)c2)c(O)c1/C=C1\C=Nc2ccccc21,0,?,0,0,0,0
C[N+]12CCC(CC1)C(C#N)(N1CCOCC1)C2 (centres undefined),0,0,0,0,?,50.1µM
C[C@H](CO)N1C[C@H](C)[C@@H](CN(C)C(=O)Nc2ccc(C(F)(F)F)cc2)Oc2c(NS(=O)(=O)c3cccs3)cccc2C1=O,-,0,0,0,0,-
C=CCOC(Cn1ccnc1)c1ccc(Cl)cc1Cl (centres undefined),0,0,0,0,0,0[12.7 µM]
Cc1cc(OCC(=O)N2CCCN(C)CC2)ccc1Cl,0,0,0,0,0,0
C[n+]1cccc(C(=O)NCC2CCCO2)c1 (centres undefined),0,0,0,0,0,?
O=C1/C(=C\c2cc3c(cc2Br)OCO3)N2CCC1CC2,0,0,0,0,0,44.7µM
O=C1NC(=O)N(c2ccccc2)C(=O)/C1=C/c1ccc(Sc2ccccc2)o1,50µM,?,0,-,56µM,10µM
O=[N+]([O-])c1cc(S(=O)(=O)c2ccc(O)c([N+](=O)[O-])c2)ccc1O,50µM,0,?,-64,56µM,?
CN(CC(=O)Nc1cccc(F)c1)CC(=O)Nc1cccc(S(=O)(=O)N(C)c2ccccc2)c1,-,0,39.8µM,0,0.891µM,-
CCN(CC)S(=O)(=O)c1ccc(NN=C(C#N)C#N)cc1,?,0,?,-58,?,?
CCOc1cccc(OCCOCCN2CCCC2)c1,?,0,?,0,7.94µM,?
CCOP(=S)(OCC)Oc1cc(C)oc(=O)c1Cl,56.2µM,4.74µM,0,0,20µM,8.91µM
COc1cccc(-c2nn(CCC#N)cc2C(=O)Nc2ccccc2Cl)c1,0,0,0,0,0,0
C=C/C(=C/C(=O)C[C@H](C)C[C@@H](C)CC[C@H](O)[C@H](C)C(=O)C[C@@H](O)[C@H](C)[C@@H](C)OC(=O)C[C@@H](O)C1=C(C)C(=O)OC1=O)CC,-,-,-,-,-,0[2.33 µM]
COc1ccc2[nH]cc(CCNCc3cccnc3)c2c1,?,0,0,0,0,-
CC1CCCC(NC(=O)COC(=O)c2cn(C)c3ccccc23)C1C (centres undefined),0,0,0,0,0,0[12.7 µM]
Clc1ccc2sc(C3CCNCC3)nc2c1,0,0,0,0,0,44.7µM
Cc1cc(C(=O)Cn2nnc(-c3ccc(Cl)cc3)n2)c(C)n1-c1ccccc1,0,0,0,0,0,0
COc1ccc(-n2c(-c3ccccc3[N+](=O)[O-])nc3ccccc3c2=O)cc1,?,21µM,0,0,?,0
S=c1[nH]nc(C2CC2)n1Cc1ccco1,0,?,0,-,22µM,2.5µM
Fc1ccc(CNCCc2ccccc2F)cc1,0,0,0,0,0,0
COc1cccc(NC2=NCCCS2)c1,0,0,0,0,0,0
